Records with an inconclusive call do not appear. Calls follow the shape of the dose curve; as a rule, active = well fitted curve in the direction sought with a large enough effect; inconclusive = small, poorly fitted or top-dose-only effect, or effect the other way, or another doubt; inactive = no such curve, though single readings can be large or run the other way.
Target: Pyruvate kinase PKLR (Homo sapiens) (UniProt P30613)
Assay: Secondary Concentration-Response Assay for Activators of Human Reticulocyte Pyruvate Kinase: for Probe SAR
Settings: purified hPK-R, ATP production, Kinase-Glo luminescence; series mostly up to 57.5 µM; activity change, negative = inhibition: at the top concentration
Source text: NIH Chemical Genomics Center [NCGC]
Wael M. Rabeh, Lyudmila Nedyalkova and Hee-Wan Park [Structural Genomics Consortium, 100 College St. Toronto, Ontario, Canada]
Human pyruvate kinase reticulocyte (hPK-R) enzyme was supplied as a highly purified (>95% pure) preparation from Structural Genomics Consortium in Toronto (Ontario, Canada) and assayed for its ability to generate ATP from ADP using phosphoenolpyruvate (PEP) as a substrate. ATP generation was detected in a coupled reaction by luciferase-mediated luminescence, an ATP-dependent process. Pyruvate kinase substrates, PEP and ADP, were present in the assay at Km and approximately 10-fold below Km respectively. The enzyme was assayed at an intermediate level of activity to screen for both inhibitors and activators.
NCGC Assay Protocol Summary for R-isoform
Three uL of substrate mix (at r.t.) in assay buffer (50 mM Imidazole pH7.2, 50 mM KCl, 7 mM MgCl2, 0.01% Tween 20, 0.05% BSA) was dispensed into white solid bottom 1,536 well microtiter plates so that the final concentrations of substrates in the assay were 0.1 mM ADP and 0.5 mM PEP. 23 nL of compound were delivered by a pin tool and 1 uL of enzyme mix (final concentration of 0.1 nM) in assay buffer (4 degree Celsius) was added. Plates were incubated at room temperature for 1 hour. Two uL of detection mix (Kinase-Glo, Promega; at 4 degree Celsius protected from light) was added and luminescence read by a ViewLux (Perkin Elmer) at 1 second exposure/plate. Data were normalized to the uninhibited (row 31). Additionally, a no enzyme and 5-fold enzyme control was dispensed in row 32, split equally between the two conditions.

Sequence of Pyruvate kinase PKLR (Homo sapiens) (P30613 whole entry, looked up): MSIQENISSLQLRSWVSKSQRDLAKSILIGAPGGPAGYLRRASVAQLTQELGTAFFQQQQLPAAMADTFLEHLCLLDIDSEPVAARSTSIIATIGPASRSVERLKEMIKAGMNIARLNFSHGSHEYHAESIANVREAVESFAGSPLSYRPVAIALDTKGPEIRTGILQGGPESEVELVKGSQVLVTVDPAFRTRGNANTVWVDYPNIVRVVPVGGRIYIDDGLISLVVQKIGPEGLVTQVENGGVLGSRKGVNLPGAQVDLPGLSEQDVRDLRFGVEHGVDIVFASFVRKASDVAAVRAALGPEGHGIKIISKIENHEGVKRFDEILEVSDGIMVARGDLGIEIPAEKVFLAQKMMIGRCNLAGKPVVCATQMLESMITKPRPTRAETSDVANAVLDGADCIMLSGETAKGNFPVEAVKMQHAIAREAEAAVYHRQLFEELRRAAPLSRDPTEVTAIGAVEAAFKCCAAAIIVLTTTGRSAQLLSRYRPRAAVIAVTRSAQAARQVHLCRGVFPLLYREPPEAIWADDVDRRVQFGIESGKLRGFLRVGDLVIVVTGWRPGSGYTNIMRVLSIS

Activity change, negative = inhibition, inactive:
O=C1CCc2cc(S(=O)(=O)Nc3cccc(Cl)c3)ccc2N1 8.82%
O=C1CCc2cc(S(=O)(=O)Nc3ccc4ncccc4c3)ccc2N1 6.24%
O=C1CCc2cc(S(=O)(=O)Nc3ccc(Cl)c(Cl)c3)c(F)cc2N1 2.57%
O=C1c2ccccc2C(=O)N1Cc1ccccc1 8.92%
Cc1c(Cl)cccc1NS(=O)(=O)c1cc2c(cc1F)NC(=O)CC2 -6.02%
COc1cccc(Cn2ncc3c4sc(S(C)=O)cc4n(C)c3c2=O)c1 (stereo not given) 11.7%
O=C1c2ccccc2C(=O)N1c1nccs1 8.19%
O=C1CCc2cc(S(=O)(=O)Nc3ccc4ccccc4c3)ccc2N1 3.45%
Cc1cc(NS(=O)(=O)c2ccc3c(c2)CCC(=O)N3)ccc1Cl 6.47%
O=C1c2ccccc2C(=O)N1c1ccc2ccccc2n1 -5.73%
N#Cc1cccc(NS(=O)(=O)c2ccc3c(c2)CCC(=O)N3)c1 4.74%
O=C1c2ccccc2C(=O)N1c1ccc(Cl)cc1 3.5%
O=C1CCc2cc(S(=O)(=O)Nc3ccncc3)ccc2N1 3.56%
O=C1CCc2cc(S(=O)(=O)Nc3cccc4ccccc34)ccc2N1 -2.68%
COc1ccc(NS(=O)(=O)c2ccc3c(c2)CCC(=O)N3)cc1 15.1%
O=C1CCc2cc(S(=O)(=O)Nc3ccccn3)ccc2N1 7.53%
Cc1ccc(NS(=O)(=O)c2cc3c(cc2Cl)CCC(=O)N3)cc1Cl -0.101%
Nc1cccc(S(=O)(=O)N2CCCN(S(=O)(=O)c3ccc4c(c3)OCCO4)CC2)c1 20.9%
CN(C)c1cccc(S(=O)(=O)N2CCN(S(=O)(=O)c3ccc4c(c3)OCCO4)CC2)c1 27.9%
O=C1NS(=O)(=O)c2ccccc21 -1.36%
COc1cccc(NS(=O)(=O)c2ccc3c(c2)CCC(=O)N3)c1 11%
O=C1CCc2cc(S(=O)(=O)Nc3ccccc3F)ccc2N1 -5.2%
O=C1CCc2cc(S(=O)(=O)Nc3ccccc3-c3ccccc3)ccc2N1 0.876%
Cc1ccccc1NS(=O)(=O)c1ccc2c(c1)CCC(=O)N2 12.2%
O=C(O)c1ccccc1SC1=NS(=O)(=O)c2ccccc21 -92.8%
O=C1c2ccccc2C(=O)N1c1ccc2ncccc2c1 14.8%
O=C1c2ccccc2C(=O)N1Cc1ccccn1 5.95%
O=C1CCc2cc(S(=O)(=O)Nc3ccc4c(c3)CCC4)ccc2N1 11%
O=C1c2ccccc2C(=O)N1c1cccnc1 -5.55%
O=C1c2ccccc2C(=O)N1c1ccncc1 4.7%
O=C1c2ccccc2C(=O)N1c1ccccn1 3.08%
O=C1CCc2cc(S(=O)(=O)NCc3ccccc3)ccc2N1 8.42%
O=C1c2ccccc2C(=O)N1c1cccc2ccncc12 11.9%
O=C1CCc2cc(S(=O)(=O)Nc3ccc(-c4ccccc4)cc3)ccc2N1 9.89%
O=C1CCc2cc([S+](=O)([O-])NC3CCOCC3)ccc2N1 -3.67%
Cc1ccc(NS(=O)(=O)c2ccc3c(c2)CCC(=O)N3)cc1 13.9%
O=C1CCc2cc(S(=O)(=O)Nc3ccc(F)cc3)ccc2N1 0.814%
O=C1CCc2cc(S(=O)(=O)Nc3cc(F)cc(Cl)c3)c(F)cc2N1 -1.27%
O=C1c2ccccc2C(=O)N1c1cccc2ncccc12 10.5%
Cc1ccc(NS(=O)(=O)c2ccc3c(c2)CCC(=O)N3)cc1Cl -0.942%

— PubChem BioAssay AID2534 (National Center for Advancing Translational Sciences (NCATS), 2010)
